Experimental findings from ChEMBL document CHEMBL3433997, “St. Jude Leishmania screening dataset” (2016) are described below.

Sequence of Solute carrier family 2, facilitated glucose transporter member 1 (Homo sapiens) (P11166 whole entry): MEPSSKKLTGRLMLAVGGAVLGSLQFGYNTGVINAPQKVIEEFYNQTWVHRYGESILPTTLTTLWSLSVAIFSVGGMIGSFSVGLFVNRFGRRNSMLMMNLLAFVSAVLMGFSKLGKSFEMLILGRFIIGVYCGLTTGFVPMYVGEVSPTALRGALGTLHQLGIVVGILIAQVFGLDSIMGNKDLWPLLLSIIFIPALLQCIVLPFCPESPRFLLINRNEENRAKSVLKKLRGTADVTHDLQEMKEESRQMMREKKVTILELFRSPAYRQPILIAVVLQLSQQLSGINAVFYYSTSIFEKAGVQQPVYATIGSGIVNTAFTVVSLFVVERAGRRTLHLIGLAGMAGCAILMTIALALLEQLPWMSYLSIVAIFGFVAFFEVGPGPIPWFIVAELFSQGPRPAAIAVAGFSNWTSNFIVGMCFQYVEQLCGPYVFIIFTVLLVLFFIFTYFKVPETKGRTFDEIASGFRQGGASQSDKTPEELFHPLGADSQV

This assay concerns the target Solute carrier family 2, facilitated glucose transporter member 1 (Homo sapiens) (UniProt P11166). Briefly: ST_JUDE_LEISH: Cytotoxicity at 2uM final concentration against transgenic Leishmania Mexicana promastigotes LmGLUT1 that are glucose transport deficient and complemented with the human glucose transporter GLUT1. Activity is measured by DNA content using SYBR green in vitro. It counts as functional.
As usually defined, the inhibition is the relative decrease from the control value, in per cent. Consider `O=c1cc(NCCCNCc2cc(F)cc(C(F)(F)F)c2)[nH]c2ccccc12`, for which the inhibition was -0.27%.
The result for `Cc1cc(N)c2cc(NC(=O)c3cc(C(F)(F)F)cc(C(F)(F)F)c3)ccc2n1` reads 0.38%; that for `O=C(/C=C/c1ccc(Cl)c(Cl)c1)NCCCCCN1CCCC(C(=O)Nc2ccc(Cl)cc2)C1` (stereo not given), 3.76%.
To `CCN(CCCN1CCCCC1)c1cc(C)nc(Nc2ccc(Br)cc2F)n1` belongs 0.13%; to `O=C(CCN1CCCCC1)Nc1ccc(Nc2nccc(NCC(O)c3ccccc3)n2)cc1` (stereo not given), -1.33%.
To `CC(=O)Nc1ccc(Nc2ncc([N+](=O)[O-])c(Nc3ccccc3C(N)=O)n2)cc1` belongs 3.27%.
On to `CC(C)C[C@H](NC(=O)c1ccc(OCCN2CCOCC2)cc1)C(=O)N[C@H](/C=N/N1CCNC1=O)CCc1ccccc1`, for which the inhibition was 6.57%.
Take `CCn1c(SC)nnc1C1CCCN(CC(=O)Nc2nc3ccc(OC)cc3s2)C1` (stereo not given): the inhibition stood at 4.48%.
The result for `Cc1cccc2nc(-c3cccc(-c4cccc(NC(=O)CC5NC(=O)c6ccccc65)c4)c3)[nH]c12` (stereo not given) reads 0.82%.
The result for `CC(Nc1ccc2c(c1)OCCO2)C(=O)Nc1cc(C(F)(F)F)ccc1N1CCOCC1` (stereo not given) reads 7.38%.
For the molecule `NC(=O)N1CCN(Cc2ccc(Br)cc2)CC1`, the inhibition is 0.39%.
As for `COC(=O)Cn1c(C2CCN(CC3CCN(C(=O)/C=C/c4ccc(Cl)c(Cl)c4)CC3)CC2)nc2ccccc21`, the inhibition worked out at 3.09%.
The result for `O=C(Nc1cccc(F)c1)N[C@H]1CCN(CCCCCNC(=O)C2CC2c2ccc(Cl)c(Cl)c2)C1` (stereo not given in full) reads 4.75%; that for `CCN(CCCN1CCCCC1)c1cc(C)nc(Nc2cc(Cl)ccc2C)n1`, 1.18%.
To `CCN(CCCN1CCCCC1)c1cc(C)nc(Nc2ccc(F)c(C(F)(F)F)c2)n1` belongs -1.41%.
